Source: PubChem BioAssay AID504621 (Broad Institute, 2011)
Hit rate of the full screen: of about 310,000 compounds, about 970 (0.31%) were called active. What follows is part of a selection rich in actives, with near analogues and random picks from the rest. Values without a mark were called inactive.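 The calls were made as follows: active = every replicate shows inhibition above about 80%, whatever the replicate mean (limit read from the data); inconclusive = mean inhibition reaches the set limit but some replicate falls short; inactive = the rest.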

Assay: growth inhibition of PfHsp90-expressing yeast, primary screen, antimalarial PfHsp90 inhibitor project, S. cerevisiae, BacTiter-Glo luminescence, single point, set 2 (AID 504621);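 also: yeast relying on Plasmodium falciparum Hsp90 in place of its own; 0% = DMSO neutral controls and 100% = 20 µM radicicol positive controls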
Settings: BacTiter-Glo ATP, 48 h, at 9.4 µM, stronger effect = higher value, yeast lacking PDR1 and PDR3 efflux regulators

| SMILES | inhibition |
| --- | --- |
| Oc1cccc(/C=N/Nc2ccc(Cl)nn2)c1O | 1.34% |
| COC(=O)c1ccc(COc2ccc(/C=C/C(=O)c3ccc(OC)c(CSCC(=O)O)c3)cc2OC)cc1 | 1.15% |
| COc1ccc(/C=C/C(=O)c2ccc(NS(=O)(=O)c3ccc(C)cc3)cc2)cc1O | -4.81% |
| Oc1ccccc1/C=N/n1c(-c2cccs2)n[nH]c1=S | -9.75% |
| COc1cccc(C=CC(=O)C=CC=Cc2ccccc2)c1 | 16.4% |
| O=C(/C(=C/c1cccc(Cl)c1)c1nc2ccccc2[nH]1)c1ccccc1 | 86.9% (active) |
| CCN(/N=C/c1ccc(N(C)C)cc1)c1nc2ccccc2[nH]1 | 24% |
| C/C(=N\NC(=O)c1ccccc1F)c1ccccn1 | -13% |
| COc1ccc(S(=O)(=O)NC(C)C(=O)Nc2cccc([N+](=O)[O-])c2)cc1 (stereo not given) | 4.61% |
| Cc1ccc(C)c(N2CCN(C(=O)CCc3nc(-c4cccc(C(F)(F)F)c4)no3)CC2)c1 | -1.63% |
| Nc1ccc2c(c1)C(O)c1ccc(Cl)cc1-2 (stereo not given) | -1.88% |
| CN(C(=O)c1cccc(NC(=O)Cc2ccc(NC(=O)C3CCCN(C(=O)C4CCCC4)C3)cc2)c1)C1CCC1 (stereo not given) | 3.19% |
| FC(F)(F)c1ccc(-c2cccc3c2C2CC3CCN2Cc2ccccc2)cc1 (stereo not given) | 6.57% |
| O=C(CSc1ccc(-c2ccccn2)nn1)Nc1ccccc1 | 119% (active) |
| O=C(c1ccccc1)N1N=C(c2ccccc2O)CC1c1ccc(Br)cc1 (stereo not given) | -6.75% |
| O=C(Nc1nc(-c2ccco2)c(-c2ccco2)s1)c1ccco1 | 92% (active) |
| CC(C)(C)OC(=O)N1CCC(C(=O)Nc2cccc(C(=O)NCCc3ccccc3)c2)CC1 | 5.32% |
| O=C1OCC2=C1C(c1ccc(Cl)cc1)c1cc3c(cc1O2)OCO3 (stereo not given) | -15.7% |
| c1ccc2sc(NN=C3CCCC3)nc2c1 | 7.45% |
| O=C1C=CC(=O)N1c1ccc(N2CCCCC2)cc1 | 109% (active) |

| SMILES | inhibition |
| --- | --- |
| COc1cccc(/C=N/Nc2cc(C)nc(-c3ccccc3O)n2)c1O | -15.4% |
| O=C(Cc1nc2ccccc2[nH]c1=O)c1ccc(Cl)cc1 | -1.68% |
| O=C(Nc1ccccc1)c1nnsc1S(=O)(=O)c1ccc(Cl)cc1 | 126% (active) |
| CN(C)CCNC(=O)c1ccc(Cl)c2cc3ccccc3nc12 | -3.1% |
| COC(=O)CC(CC(=O)OC)n1cccc1 | 10.4% |
| COc1cc(C(=O)NCc2ccncc2)cc(Br)c1OCc1ccccc1 | 46.3% |
| O=S1(=O)CCOC[C@H](Cc2ccccc2)N1Cc1ccccc1Br | 10.2% |
| CCN(/N=C/c1ccccc1)c1cc(=O)n(C)c(=O)[nH]1 | -32.6% |
| CCN(C(=O)C1CCCN(c2nc(-c3ccc(OC)cc3)no2)C1)c1ccc(OC)cc1 (stereo not given) | 103% (active) |
| NS(=O)(=O)c1ccc(CCNC(=O)c2ccc(Cl)c(S(=O)(=O)N3CCCCCC3)c2)cc1 | -11.9% |
| COC(=O)c1ccc(NCc2cc(O)ccc2O)cc1 | 30.3% |
| COc1ccc(CNCCCNCc2ccc(OC)c(OC)c2)cc1OC | -32.5% |
| Fc1ccccc1COc1cccc2cccnc12 | 5.74% |
| CCCCC(=O)NC(c1ccc(OC)c(OC)c1)c1ccc2cccnc2c1O (stereo not given) | 25.2% |
| Cc1c(NS(=O)(=O)c2cccc(C(=O)Nc3ccc(SC(F)F)cc3)c2)c(=O)n(-c2ccccc2)n1C | -2.76% |
| CC(C)Cn1cnc2c(SCc3ccc(Cl)cc3)nc(N)nc21 | 12.6% |
| Cc1ccc(S(=O)(=O)c2cc3c(=O)n4cccc(C)c4nc3n(CCc3ccccc3)c2=N)cc1C | 0.767% |
| CCCCC(=O)Nc1ccc(C(=O)Nc2cc(C(F)(F)F)ccc2Cl)cc1 | -1.45% |
| CCN1CCC(O)(/C=C/c2ccc(C)cc2)C(C(=O)/C=C/c2ccc(C)cc2)C1 (stereo not given) | 19.6% |
| O=C(Nc1ccc(Cl)cc1)Nc1nnc(/C=C/c2ccccc2)s1 | 8.47% |

| SMILES | inhibition |
| --- | --- |
| Cc1cc(NC(=O)C(C)SCC(=O)Nc2cccc(S(=O)(=O)N3CCCCCC3)c2)no1 (stereo not given) | -41.5% |
| CC(C)(C)OC(=O)N(Cc1ccccc1)Cc1ccc(OCc2cccc(NC(=O)c3ccccc3)c2)cc1 | 25% |
| CCCCNC(=O)C(C)N(CCN(C)C)C(=O)CCCN1C(=O)NC(c2ccc(Cl)cc2)C(C(=O)OCc2ccccc2)=C1C (stereo not given) | -3.34% |
| CCN1/C(=C\c2ccc3ccccc3[n+]2CC)Sc2cc(C)ccc21 | 87.5% (active) |
| Cc1cccc(NC(=S)N2CCC(C(=O)c3ccc(F)cc3)CC2)c1 | -3.65% |
| COCC(=O)N(C)[C@H]1C[C@H]2c3cc(Oc4ccccc4C)ccc3CCN2C(=O)[C@H]1[C@H](C)O | -8.3% |
| Oc1ccc(/C=N/N(Cc2ccccc2)c2ccccc2)cc1 | 96.6% (active) |
| O=C(Nc1ccccc1Cl)O/N=C(/c1ccccc1)c1ccccn1 | 9.66% |
| CCOC(=O)CCC(NC(=O)c1ccc(CNc2nc3cc(C(F)(F)F)ccc3nc2C(=O)OCC)cc1)C(=O)OCC (stereo not given) | -2.78% |
| O=C(c1ccc(-c2ccccc2)cc1)C1CCCN(C(=O)c2cncs2)C1 (stereo not given) | 90.2% (active) |
| Cc1cccc(C)c1NC(=O)CN(C)C(=O)CCC(=O)c1ccccc1 | 3.14% |
| O=C(NNc1nc(N2CCCC2)nc(N2CCCC2)n1)c1ccccc1 | 16.9% |
| COc1ccc(CCNC(=O)COc2cc(C)cc3oc(=O)c(C)c(C)c23)cc1OC | -2.49% |
| CCOC(=O)c1ccc(N2C(=O)CC(N3CCC(C(=O)OCC)CC3)C2=O)cc1 (stereo not given) | 94.1% (active) |
| COc1cccc(CNC(=O)CCCC(=O)Nc2cccc([N+](=O)[O-])c2)c1 | -1.23% |
| COc1cc(/C=N/O)cc(Br)c1OCc1cccc(Cl)c1 | 121% (active) |
| O=[N+]([O-])/C=C/c1ccc2c(ccn2Cc2ccccc2)c1 | 104% (active) |
| O=C(CCC(=O)OCc1ccc(Cl)cc1)Nc1ccccc1 | -21.6% |
| Cn1nccc1C(=O)N1CCCC(C(=O)c2ccc(Oc3ccccc3)cc2)C1 (stereo not given) | -45.9% |
| COc1cccc2c1C(=O)c1c(O)c3c(c(O)c1C2=O)CC(O)(C(C)=NNC(=O)c1ccc(Cl)c(Cl)c1)CC3OC1CC(N)C(O)C(C)O1 (stereo not given) | -3.52% |
